Source: PubChem BioAssay (University of Kansas High Throughput Screening Laboratory)
This is one part of a sample in which hits are shown more often than they occur.
Pf apPOL block: Pf-apPOL DNA polymerase inhibition; AID 1794808; hit rate 0.25% among 210,000; Recombinant Pf-apPOL, molecular beacon fluorescence, 1.5 h; inhibition, % at 10 µM
mHTT CaM bind: inhibitors of human mutant huntingtin-calmodulin interaction; P42858; AlphaScreen His-mHTT/GST-CaM binding, luminescence; inhibition, % at 15 µM; hit rate 3.6% among 190,000;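 note: 0% = both proteins with DMSO and 100% = one protein alone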
* hit, by the source's call; nt = no result shown; ! = a repeat was not active. Cut-off read from the data, not from the text of the source: active = inhibition above about 50%; inactive = the rest.

SMILES	Pf apPOL block	mHTT CaM bind
COc1ccc(N2CC(c3nnc(NC(=O)Cc4ccccc4C)o3)CC2=O)cc1 (stereo unspecified)	-3	49
CSc1ccccc1NC(=O)Cc1nn(C)c(=O)c2ccccc12	-3	3
CCN1CCN(C(=O)Cn2cc(C)sc2=NC(=O)c2cccc(Cl)c2)CC1	0	13
Cc1ccc(C)c(NC(=O)NCCC2CCN(S(=O)(=O)c3ccc(F)cc3)CC2)c1	4	29
O=C(CCn1c(=O)c2sccc2n(Cc2ccc([N+](=O)[O-])cc2)c1=O)NCc1ccccc1	0	-2
CN(C)c1ccc(CNS(=O)(=O)c2ccc3[nH]c4c(c3c2)CCCCC4)cc1	0	55*
COc1cc(C)nc2ccc(NC(=O)Nc3ccc(Cl)cc3)cc12	3	25
COc1cc(O)c(C(CCN2CCCC(C)C2)c2ccc3c(c2)OCO3)c(OC)c1 (stereo unspecified)	7	33
CN1CCN(S(=O)(=O)c2ccc3nc(-c4ccccc4)[nH]c3c2)CC1	-11	0
COc1ccc(C2CC(c3ccccc3)=NN2C(=O)CN2CCOCC2)cc1 (stereo unspecified)	-6	27
COC(=O)c1ccc(C(=O)NCC2CCN(Cc3ccccc3SC)CC2)cc1	-6	-3
CCCn1cc2c3c(cccc31)CN(C(=O)NCCCOC)CC2	-2	19
COc1ccc(C2=NN(C(=O)c3ccc(Br)o3)C(c3ccc(OC)cc3)C2)cc1 (stereo unspecified)	-5	27
Cc1c(Cc2ccccc2)sc(NC(=O)C(F)(F)F)c1C(N)=O	1	16
Nc1c(C(=O)Nc2nccs2)sc2nc3c(cc12)CCC3	-9	26
CCOc1ccc(NCC(O)Cn2c(C)c(C)c3ccccc32)cc1 (stereo unspecified)	-2	84*
Cc1cccn2cc(C(=O)NCCC(C)C)nc12	-5	-7
Cc1cc2c(N3CCC(C(=O)Nc4ccc(C)c(F)c4)CC3)nccc2s1	-1	7
CCOc1ccc(N2COc3cc4c(cc3C2)OCO4)cc1	-14	8
O=C(NCCCn1ccnc1)c1cc(-c2ccc(Br)cc2)nc2ccccc12	-2	44
Cc1noc(C)c1CC(=O)N1CCCn2cc(-c3ccccc3)nc21	6	53*
O=C(NC1CC1)c1cccc(OCC2CCCN(C(=O)C3(c4ccccc4)CC3)C2)c1 (stereo unspecified)	10	6
COc1c(O)ccc(C2Oc3ccccc3C3CC(c4cccs4)=NN32)c1[N+](=O)[O-] (stereo unspecified)	0	55*
CC[C@H]1C(=O)C[C@@H]2CCN3C(=O)CC[C@H]1[C@H]23	3	5
NC(=O)C1CCN(C(=O)Cc2cc(-c3ccco3)on2)CC1	73*	-3
SMILES	Pf apPOL block	mHTT CaM bind
O=C(CSc1nnc(-c2ccco2)c(-c2ccco2)n1)Nc1ccc2c(c1)OCO2	-3	75*
CC(C)CNC(=O)C(=O)Nc1nccs1	-1	0
O=C(CCC1CCCN(C(=O)Nc2cccc(F)c2)C1)N1CCN(c2ccccc2)CC1 (stereo unspecified)	-4	50*
Cc1ccc(S(=O)(=O)Nc2cccc3cccnc23)cc1	-45	38
Cc1cc(C)cc(-n2cc3c(c2-c2ccccc2)c(=O)n(C)c(=O)n3C)c1	83*	36
O=[N+]([O-])c1ccc(Nc2nc(-c3ccccn3)cs2)cc1	5	48
O=C1c2ccccc2C(=O)N1c1cccc(-c2csc(=Nc3ccccc3)n2CCO)c1	-1	31
CCN(CC)c1cc2c(c3c1ccn3C)C1CCC2C1 (stereo unspecified)	-1	41
COc1cccc(C(=O)N2CCC3(CC2)NC(=O)c2cc(F)ccc2N3C)c1	-2	4
CCOc1ccc(NC(=O)c2cn(C3CCCC3)c(=O)c3c2c2ccccc2n3C)cc1	-1	5
O=C1c2cccc(N3CCCC3)c2C(=O)c2cccc(Cl)c21	4	65*
CC(=O)Nc1ccc(O)c(C(=O)O)c1	-4	nt
Cc1cc(C)c(N2C(=O)NC(=O)/C(=C\c3ccc([N+](=O)[O-])o3)C2=O)c(C)c1	-12	60*
O=C(Cn1nc2c(c1NC(=O)C1COc3ccccc3O1)CSC2)NCc1ccco1 (stereo unspecified)	20	94*
Cc1ccc2c(c1)c1c(n2CC(O)Cn2nc(C)cc2C)CCCC1 (stereo unspecified)	3	46
c1ccc(CCN2CCc3nc(N4CCN(c5ccccn5)CC4)ncc3C2)cc1	1	60*
Clc1cccc(CN2CCc3nc(N4CCN(c5ccccn5)CC4)ncc3C2)c1	0	46
Nc1ccc(-c2nc3ccccc3n2CCCOc2ccccc2)cc1	12	51*
COc1ccccc1N1CCN(C(=O)C2CCCc3c2[nH]c2ccccc32)CC1 (stereo unspecified)	6	59*
CC1C(=O)N(Cc2cn(CC3CCCCC3)nn2)CCS(=O)(=O)N1Cc1ccc(-c2ccncc2)cc1 (stereo unspecified)	10	40
CC(=O)N(C1=C(N2CCOCC2)C(=O)c2ccccc2C1=O)c1ccc(C(=O)O)cc1	-12	18
CCc1ccc(CNC(=O)C(=O)Nc2ccccc2F)cc1	70*	-4
Cc1ccccc1NC(=O)N1CCC2(CC1)Nc1ccccc1-n1cccc12	-2	33
